Compound activity: PubChem BioAssay, The Scripps Research Institute Molecular Screening Center
Only some compounds are listed: those with a hit (about 0.9% of all), similar ones and a draw of the others.
PPARg SRC-2 ag: agonists of PPARg-SRC-2 recruitment, primary screen, biochemical, HTS; hit rate 0.34% among 200,000; Peroxisome proliferator-activated receptor gamma (Homo sapiens), P37231; PPARgamma LBD-SRC-2 recruitment; activation, % at 8 µM;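 further: 0% = vehicle and 100% = reference agonist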
PPARg SRC-1 ag: PPARgamma agonists recruiting SRC-1 coactivator, primary screen, biochemical; Peroxisome proliferator-activated receptor gamma (Homo sapiens), P37231; PPARgamma-SRC-1 coactivator recruitment biochemical assay; activation, % at 8 µM; hit rate 0.41% among 200,000; AID 631, 2007; in the data active means activation above about 19%;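 further: 0% = DMSO and 100% = reference agonist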
PPARg SRC3 recr: PPARgamma agonists recruiting SRC-3 coactivator, primary screen, biochemical | Peroxisome proliferator-activated receptor gamma (Homo sapiens), P37231 | biochemical PPARgamma/SRC-3 coactivator recruitment assay | activation, % at 8 µM | hit rate 0.26% among 200,000; in the data active means activation above about 23%;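 further: 0% = DMSO and 100% = reference agonist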
SRC3 TRFRET art: TR-FRET detection interference compounds, artefact control for PPARgamma SRC-3 recruitment agonists, biochemical, TR-FRET ratio; TR-FRET ratio at 8 µM; hit rate 0.39% among 99,000; TR-FRET artefact counter-screen, PPARgamma/SRC-3 format; stronger effect = higher value; in the data active means TR-FRET ratio above about 2000
SRC1 TRFRET art: TR-FRET detection interference compounds, primary screen, artefact control for PPARgamma SRC-1 recruitment agonists, biochemical, TR-FRET emission ratio | AID 1051, 2008 | hit rate 0.34% among 99,000 | TR-FRET detection artefact counter-screen; stronger effect = higher value | TR-FRET ratio at 8 µM; in the data active means TR-FRET ratio above about 2300
TR-FRET SRC-2 ct: TR-FRET signal artefacts, primary screen, artefact control for PPARgamma SRC-2 agonist project, biochemical | TR-FRET artefact counter-screen; stronger effect = higher value | TR-FRET ratio at 8 µM | hit rate 0.4% among 200,000 | AID 1049, 2008; in the data active means TR-FRET ratio above about 2000
PPARg SRC2 conf: agonists of PPARgamma SRC-2 coactivator recruitment, confirmation, biochemical, HTS | shares compounds with PPARg SRC3 recr | biochemical SRC-2 recruitment by PPARgamma | activation, % at 8 µM | hit rate 52% among 790 | AID 1297, 2008;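 further: 0% = vehicle alone and 100% = reference agonist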
PPARg SRC1 ag: PPARgamma agonists recruiting SRC-1 coactivator, confirmation, biochemical; shares compounds with PPARg SRC3 recr; PPARgamma–SRC-1 coactivator recruitment biochemical assay; activation, % at 8 µM; hit rate 43% among 790; in the data active means activation above about 20%;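 further: 0% = vehicle wells and 100% = reference agonist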
PPARg SRC3 conf: PPARgamma-driven SRC-3 coactivator recruitment agonists, confirmation, biochemical; hit rate 29% among 790; biochemical PPARgamma-SRC-3 coactivator recruitment, agonist mode; activation, % at 8 µM; shares compounds with PPARg SRC3 recr; in the data active means activation above about 24%;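 further: 0% = vehicle wells and 100% = reference agonist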
The depositor's hits bear a star; nt = not tested or not shown. Unless noted, no stated cut-off is given here; in the data, active means activation above about 22%; inactive means the rest.

SMILES	PPARg SRC-2 ag	PPARg SRC-1 ag	PPARg SRC3 recr	SRC3 TRFRET art	SRC1 TRFRET art	TR-FRET SRC-2 ct	PPARg SRC2 conf	PPARg SRC1 ag	PPARg SRC3 conf
Cc1nn(CCC(N)=S)c2nc(-c3cccs3)cc(C(F)(F)F)c12	2	12	1	1519	1950	1619	nt	nt	nt
OC1(c2ccc(Cl)cc2)CN(c2ccccc2)C2=[N+]1CCS2 (stereo not drawn)	6	8	5	1793	1791	1612	nt	nt	nt
COc1ccc(C(=O)N2N=C(c3cccc(OC)c3)CC2(O)C(F)(F)F)cc1 (stereo not drawn)	3	4	5	1872	1950	1689	nt	nt	nt
CC(C)Cn1[nH]c2c3c(ccc2c1=O)C(=O)c1ccccc1C3=O	20	15	26*	nt	nt	1610	5	4	5
CC(=O)N=c1sc2nc3ccccc3nc2n1N(C(C)=O)C(C)=O	26*	15	15	1815	2476*	1906	44*	31*	29*
Cc1ccc2nc(N3C(=O)C(O)=C(C(=O)c4ccc(C)o4)C3c3cccc(O)c3)sc2c1 (stereo not drawn)	24*	15	10	1853	2305	1951	4	4	2
Cc1cc(C)nc(NS(=O)(=O)c2ccc(NC(=O)CSc3nc(-c4ccccc4)c(C#N)c(=O)[nH]3)cc2)n1	24*	21*	11	2218*	2109	2049*	14	11	11
Cc1cc2cc(C)c(NCCNC(=O)c3cccs3)nc2cc1C	-8	2	-2	1452	1664	1395	nt	nt	nt
Cc1ccc(-c2csc3nc[nH]c(=S)c23)cc1C	-5	-5	2	1542	1687	1562	nt	nt	nt
O=C(c1ccccc1SCc1ccccc1)N1CCCCCC1	4	10	1	1479	1606	1530	nt	nt	nt
CSc1nnc(-c2ccccc2SC)o1	20	22*	14	2050	2301	1917	19	12	8
COC(=O)c1cc2c(C)c(C)c3ccccn3c-2c1C(=O)OC	32*	18	35*	nt	nt	2102*	7	7	4
CCCCOC(=O)C(C)Nc1n[nH]c(=S)[nH]c1=O (stereo not drawn)	21	14	26*	nt	nt	1892	27*	27*	16
O=C(Cc1cccs1)Nc1ccc(-c2nnc(-c3ccco3)o2)cc1	2	1	-1	1376	1636	1464	nt	nt	nt
O=[N+]([O-])c1ccc(N/N=C/c2ccc[nH]2)cc1	28*	17	12	1831	2294	1763	6	8	5
CSc1nc2sccc2c(=O)[nH]1	-2	-3	1	1619	1900	1538	nt	nt	nt
CN(CC(=O)Nc1ccc(N2CCOCC2)cc1)CC(=O)Nc1ccccc1C#N	2	0	-2	1704	1749	1691	nt	nt	nt
CCOC(=O)CS(=O)(=O)c1ccccc1	0	1	4	nt	nt	1540	nt	nt	nt
CCn1c(=O)cc(SCC(=O)NCc2ccc(C)o2)c2ccccc21	10	11	5	nt	nt	1550	nt	nt	nt
Clc1ccc2nc(-c3ccc4c(c3)OCO4)cn2c1	2	1	4	1526	1809	1519	nt	nt	nt
CC(=O)c1sc(NC(=O)C(C)C)nc1C	81*	59*	83*	nt	nt	3308*	54*	37*	39*
COC(=O)c1cccc(NC2CC(=O)N(c3ccc(OC)c(OC)c3)C2=O)c1 (stereo not drawn)	6	18	5	1521	2727*	1810	nt	nt	nt
CCOC(=O)C1(Cc2ccccc2C(F)(F)F)CCN(C2CCN(C(C)C)CC2)CC1	3	1	4	1526	1687	1449	nt	nt	nt
CCCCCn1c(CN2CCN(C(=O)OCC)CC2)nc2c1c(=O)n(C)c(=O)n2C	5	-8	8	nt	nt	1465	nt	nt	nt
COC(=O)c1ccc(N2CCN(C)CC2)c(NC(=O)c2cc3ccccc3o2)c1	-7	-3	-8	nt	nt	1388	nt	nt	nt
SMILES	PPARg SRC-2 ag	PPARg SRC-1 ag	PPARg SRC3 recr	SRC3 TRFRET art	SRC1 TRFRET art	TR-FRET SRC-2 ct	PPARg SRC2 conf	PPARg SRC1 ag	PPARg SRC3 conf
O=C(CSc1ccccc1)Nc1ccc(C(=O)Nc2ccc(O)cc2)cc1	37*	26*	18	1821	1849	1725	30*	22*	18
S=c1nc(-c2cccc(Cl)c2)[nH][nH]1	28*	16	7	2145*	2102	1956	24*	21*	17
CCc1nc2ccc(C(=O)Nc3nnc(C)s3)cc2nc1CC	-3	478*	2	1708	6131*	1452	nt	nt	nt
COC(=O)c1sc(N2C(=O)C(O)=C(C(=O)c3ccc(C)o3)C2c2ccc(F)cc2)nc1C (stereo not drawn)	26*	30*	20	nt	nt	2303*	30*	23*	19
C#CCNC(=O)C1=C[C@H](C2CCCCC2)C[C@H](OCc2ccc(CO)cc2)O1	15	24*	2	1716	1703	1615	1	1	1
COc1ccc(-c2nnc(SCC(=O)c3[nH]c(C)c(C(C)=O)c3C)o2)cc1	9	19*	0	nt	nt	1621	4	1	3
